Test results: the supplement of paper PMC9135407
“And” between values parts separate entries of the source, which are not always exact repeats. Identical values can stand only once. Counter-ions that a name gives are not always drawn. Out of some 5,800 compounds screened, about 620 (11%) showed activity. This is one part of a sample in which actives are shown more often than they occur. A number with no mark means an inactive call.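 How the source made its calls: active = score above a cut-off or among the top three wells of a plate; in these data no inactive exceeds 0.85.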

System: primary human hepatic stellate cells (donor 1)
Assay: scaled lipid accumulation score (0 = DMSO-like, 1 = nortriptyline-like); higher = stronger HSC inactivation (lipid re-accumulation), active = hit call of the paper
Details: 48 h
[1] = library stock concentration: 3.33 mM
[2] = library stock concentration: 10 mM
[3] = library stock concentration: 1 mM

CS(=O)(=O)CCNCc1ccc(-c2ccc3ncnc(Nc4ccc(OCc5cccc(F)c5)c(Cl)c4)c3c2)o1.Cc1ccc(S(=O)(=O)O)cc1.Cc1ccc(S(=O)(=O)O)cc1 [listing 1 of 2 here] was tested, and the “scaled lipid accumulation score” value [1] was 1.36 (active) and the “scaled lipid accumulation score” value [2] was 1.55 (active).

For CS(=O)(=O)CCNCc1ccc(-c2ccc3ncnc(Nc4ccc(OCc5cccc(F)c5)c(Cl)c4)c3c2)o1.Cc1ccc(S(=O)(=O)O)cc1.Cc1ccc(S(=O)(=O)O)cc1 [listing 2 of 2 here], the “scaled lipid accumulation score” value [2] was 1.23 (active).

In the case of CCCCC[C@H](O)/C=C/[C@@H]1[C@@H](C/C=C/CCCC(=O)O)[C@@H](O)C[C@H]1O [5-trans Prostaglandin F2.alpha.], the “scaled lipid accumulation score” value [3] is reported as no more than 0.

In the case of CCCCC[C@H](O)/C=C/[C@@H]1[C@@H](C/C=C/CCCC(=O)O)[C@@H](O)C[C@H]1O [5-trans Prostaglandin F2.alpha. (tromethamine salt)], the “scaled lipid accumulation score” value [3] is reported as no more than 0.

CC(C)(C)n1nc(Cc2cccc3ccccc23)c2c(N)ncnc21 was tested, and the “scaled lipid accumulation score” value [3] was no more than 0.

CCCCC[C@@](C)(O)/C=C/[C@H]1C(=O)C[C@H](O)[C@@H]1C/C=C\CCCC(=O)O [15(R)-15-methyl Prostaglandin D2] was tested, and the “scaled lipid accumulation score” value [3] was no more than 0.

CCCCCCCCCCCCCC(=O)N[C@H](C)[C@@H](O)c1ccccc1 [D-erythro-MAPP] was tested, and the “scaled lipid accumulation score” value [3] was ≤ 0 and 0.048.

CC1(C2CCCC2)Cc2cc(OCC(=O)O)c(Cl)c(Cl)c2C1=O (configuration not stated) was tested, and the “scaled lipid accumulation score” value [2] was no more than -0.055 and the “scaled lipid accumulation score” value (library stock concentration: 14 mM) was no more than -0.021.

N[C@@H](C(=O)N[C@@H]1C(=O)N2C(C(=O)O)=C(CSc3cn[nH]n3)CS[C@H]12)c1ccc(O)cc1 was tested, and the “scaled lipid accumulation score” value [2] was no more than 0.

With CCCCC/C=C/C=C1/C=CC(=O)[C@@H]1C/C=C\CCCC(=O)O [15-deoxy-.DELTA.12,14-Prostaglandin A2] the “scaled lipid accumulation score” value [3] was no more than 0.

With CC(=O)c1ccc2c(c1)N(CCCN(C)C)c1ccccc1S2 [Acepromazine maleate] the “scaled lipid accumulation score” value (library stock concentration: 4.5 mM) was 0.524.

For CC(=O)c1ccc2c(c1)N(CCCN(C)C)c1ccccc1S2.O=C(O)/C=C\C(=O)O [Acepromazine maleate], the “scaled lipid accumulation score” value [2] was 0.989 (active).

CCC(=O)c1ccc2c(c1)N(CCCN(C)C)c1ccccc1S2.Cl [Propionylpromazine hydrochloride] was tested, and the “scaled lipid accumulation score” value [2] was 0.862 (active).

CC(=O)c1ccc2c(c1)N(CCCN(C)C)c1ccccc1S2 [Acetopromazine maleate salt] was tested, and the “scaled lipid accumulation score” value was 0.726.

CC#CCC(C)[C@@H](O)/C=C/[C@@H]1[C@H]2C/C(=C\CCCC(=O)O)C[C@H]2C[C@H]1O (stereo partly drawn) [5-cis-15(R)-Iloprost] was tested, and the “scaled lipid accumulation score” value [3] was no more than 0.

With CN(C)[C@@H]1C(O)=C(C(N)=O)C(=O)[C@@]2(O)C(O)=C3C(=O)c4c(O)cccc4[C@@](C)(O)[C@H]3[C@H](O)[C@@H]12 [Oxytetracycline dihydrate] the “scaled lipid accumulation score” value was 0.056.

In the case of CN(C)[C@@H]1C(O)=C(C(N)=O)C(=O)[C@@]2(O)C(O)=C3C(=O)c4c(O)cccc4[C@@](C)(O)[C@H]3[C@H](O)[C@@H]12 [Oxytetracycline hydrochloride], the “scaled lipid accumulation score” value [2] is reported as no more than 0.

CN(C)[C@@H]1C(O)=C(C(N)=O)C(=O)[C@@]2(O)C(O)=C3C(=O)c4c(O)cccc4[C@@](C)(O)[C@H]3[C@H](O)[C@@H]12 [Oxytetracycline] was tested, and the “scaled lipid accumulation score” value (library stock concentration: 4 mM) was 0.025 and the “scaled lipid accumulation score” value [2] was no more than 0.

For C[C@@H](O)CN(CCN(C[C@@H](C)O)C[C@@H](C)O)C[C@@H](C)O, the “scaled lipid accumulation score” value [2] was no more than 0.

In the case of NNC(=O)c1ccncc1.Nc1ccc(C(=O)O)c(O)c1 [Pasiniazid], the “scaled lipid accumulation score” value [2] is reported as no more than -0.027.

With C#CCCC[C@@H](O)CCCCCCCCCCC(=O)O [12(S)-hydroxy-16-Heptadecynoic Acid] the “scaled lipid accumulation score” value [3] was no more than 0.

In the case of COC(=O)CCSCc1ccc(-c2onc(C)c2NC(=O)OC(C)c2ccccc2Cl)cc1 (configuration not stated), the “scaled lipid accumulation score” value [1] is reported as 0.07 and the “scaled lipid accumulation score” value [2] is reported as no more than 0.

O=C(O)c1c(Sc2ccccc2)c2cc(Cl)ccc2n1Cc1ccc(Cl)cc1 was tested, and the “scaled lipid accumulation score” value [2] was no more than -0.001.

For Clc1ccc(Cn2c(CN3CCCC3)nc3ccccc32)cc1 [Clemizole hydrochloride], the “scaled lipid accumulation score” value was 0.205.

With Cl.Clc1ccc(Cn2c(CN3CCCC3)nc3ccccc32)cc1 [Clemizole hydrochloride] the “scaled lipid accumulation score” value [2] was 0.991 (active).

With CCCCCC(O)C=CC1C2CC(CO2)C1CC=CCCCC(=O)O (configuration not stated) the “scaled lipid accumulation score” value [3] was ≤ 0 and ≤ -0.021.

COCC[n+]1c2c(n(Cc3cnccn3)c1C)C(=O)c1ccccc1C2=O [YM155 (Sepantronium Bromide)] was tested, and the “scaled lipid accumulation score” value [1] was 0.529 and the “scaled lipid accumulation score” value [2] was 0.748.

N#Cc1c(C2CCNCC2)cc(-c2c(O)cccc2OCC2CC2)nc1N was tested, and the “scaled lipid accumulation score” value (library stock concentration: 80 uM) was no more than -0.016, the “scaled lipid accumulation score” value (library stock concentration: 400 uM) was no more than -0.016 and the “scaled lipid accumulation score” value (library stock concentration: 2 mM) was 0.483.

In the case of Cl.N#CC1=C(N)NC(=C2C(=O)C=CC=C2OCC2CC2)C=C1C1CCNCC1, the “scaled lipid accumulation score” value [2] is reported as 1.09 (active).

With N#Cc1c(C2CCNCC2)cc(-c2c(O)cccc2OCC2CC2)nc1N [IKK-2 Inhibitor VIII] the “scaled lipid accumulation score” value [1] was 0.136.

In the case of N#CCCc1ccc2c(c1)-c1[nH]c3ccc([N+](=O)[O-])cc3c1CC(=O)N2 [Alsterpaullone, 2-Cyanoethyl], the “scaled lipid accumulation score” value [1] is reported as 0.08.

CCCCCCCC/C=C\CCCCCCCCCCCCCC(=O)N[C@@H](CO)[C@H](O)/C=C/CCCCCCCCCCCCC [Nervonic Ceramide] was tested, and the “scaled lipid accumulation score” value [3] was 0.002.

In the case of CCCCC[C@@H](O)/C=C/[C@H]1[C@H](O)CC(=O)[C@@H]1C/C=C\CCCC(=O)O [15(R)-Prostaglandin E2], the “scaled lipid accumulation score” value [3] is reported as no more than 0.

In the case of CN(C)CCCN1c2ccccc2Sc2ccc(C(F)(F)F)cc21 [Triflupromazine hydrochloride], the “scaled lipid accumulation score” value is reported as 0.585, the “scaled lipid accumulation score” value (library stock concentration: 5.1 mM) is reported as 0.697 and the “scaled lipid accumulation score” value [2] is reported as 0.508 and 0.792.

CN1CCN(CCCN2c3ccccc3Sc3ccc(C(F)(F)F)cc32)CC1 [Trifluoperazine dihydrochloride] was tested, and the “scaled lipid accumulation score” value was 0.393.

In the case of CN1CCN(CCCN2c3ccccc3Sc3ccc(C(F)(F)F)cc32)CC1 [Trifluoperazine 2HCl], the “scaled lipid accumulation score” value [1] is reported as no more than 0 and the “scaled lipid accumulation score” value [2] is reported as 0.815.

For CCSc1ccc2c(c1)N(CCCN1CCN(C)CC1)c1ccccc1S2 [Thiethylperazine malate], the “scaled lipid accumulation score” value was 0.362.

For CN1CCN(CCCN2c3ccccc3Sc3ccc(C(F)(F)F)cc32)CC1.Cl.Cl [Trifluoperazine dihydrochloride], the “scaled lipid accumulation score” value [2] was 0.914 (active).

CN1CCN(CCCN2c3ccccc3Sc3ccc(C(F)(F)F)cc32)CC1 [Trifluoperazine] was tested, and the “scaled lipid accumulation score” value (library stock concentration: 4.9 mM) was 0.434.

In the case of CN1CCN(CCCN2c3ccccc3Sc3ccc(C(F)(F)F)cc32)CC1.Cl.Cl [Trifluoperazine], the “scaled lipid accumulation score” value (library stock concentration: 10.4 mM) is reported as 0.892 (active).

With CN1CCN(CCCN2c3ccccc3Sc3ccc(C(F)(F)F)cc32)CC1 the “scaled lipid accumulation score” value [2] was 0.99 (active).

For CN1CCN(CCCN2c3ccccc3Sc3ccc(C(F)(F)F)cc32)CC1 [Trifluoperazine hydrochloride], the “scaled lipid accumulation score” value [2] was 0.396.
